{"source": "PubChem BioAssay AID1851", "about": "(National Center for Advancing Translational Sciences (NCATS), 2009)", "note": "Where “and” joins values, the source holds several entries; their conditions need not be identical. Equal entries are not always repeated. Screen size: about 16,000 compounds; about 2,600 (16%) were called active. Roughly 20% stayed inconclusive and do not appear here. The call rests on the fitted dose curve; in most records, active means well fitted curve in the direction sought with a large enough effect; inconclusive means small, poorly fitted or top-dose-only effect, or effect the other way; inactive means no such curve, though single readings can be large or run the other way. A selection follows. On the % scale 0 is the no-effect control and ±100 the full control effect.", "data": [{"molecular_target": "Cytochrome P450 2D6 (Homo sapiens) (UniProt P10635)", "sequence (P10635 whole entry, looked up)": "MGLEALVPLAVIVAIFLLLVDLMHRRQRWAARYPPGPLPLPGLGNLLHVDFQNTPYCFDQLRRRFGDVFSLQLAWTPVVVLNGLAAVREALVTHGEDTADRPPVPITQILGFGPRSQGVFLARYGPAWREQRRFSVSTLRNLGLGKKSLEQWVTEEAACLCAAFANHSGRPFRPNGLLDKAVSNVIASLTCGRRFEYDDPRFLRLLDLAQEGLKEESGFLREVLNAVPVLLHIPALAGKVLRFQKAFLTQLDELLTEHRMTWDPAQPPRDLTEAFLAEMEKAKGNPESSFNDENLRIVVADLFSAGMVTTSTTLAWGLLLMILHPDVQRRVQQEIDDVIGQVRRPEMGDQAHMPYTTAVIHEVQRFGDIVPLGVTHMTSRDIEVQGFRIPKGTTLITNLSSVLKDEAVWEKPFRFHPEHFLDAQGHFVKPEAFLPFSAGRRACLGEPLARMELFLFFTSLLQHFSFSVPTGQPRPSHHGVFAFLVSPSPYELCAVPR", "test": "Cytochrome panel assay with activity outcomes", "conditions": "recombinant CYP, pro-luciferin dealkylation, luminescence, p450-cyp2d6; series mostly up to 57.1 µM; activity, negative = inhibition: at the top concentration", "values": [{"smiles": "Cc1cc(Cl)nc2ccc(Cc3ccc4nc(Cl)cc(C)c4c3)cc12", "activity, negative = inhibition": "-2.9% [at 11.4 µM] (inactive)"}, {"smiles": "O=c1c(-c2ccc(F)cc2)nc2cnc(N3CCOCC3)nc2n1C1CC1", "activity, negative = inhibition": "2.33% (inactive)"}, {"smiles": "CC[C@H](NC(=O)c1c(C)c(-c2ccccc2)nc2ccccc12)c1ccccc1", "activity, negative = inhibition": "2.4% (inactive)"}, {"smiles": "Oc1c(Br)cc(Br)cc1CN(Cc1cc(Br)cc(Br)c1O)C1CCCCC1", "AC50": "0.251 µM (active)"}, {"smiles": "CCC(C)C1NC(=S)N(C2CCCCC2)C1=O", "note": "(centres undefined)", "activity, negative = inhibition": "11.4% (inactive)"}, {"smiles": "COC(=O)c1ccc(C(=O)OC)c(NC(=O)CSCc2ccc(Br)cc2)c1", "activity, negative = inhibition": "-10.2% (inactive)"}, {"smiles": "Cc1cc([N+](=O)[O-])c(C)c(Br)c1C", "activity, negative = inhibition": "-1.18% [at 11.4 µM] (inactive)"}, {"smiles": "O=C1/C(=C/c2cccnc2)SC(=S)N1Cc1ccco1", "activity, negative = inhibition": "-20.9% [at 11.4 µM] (inactive)"}, {"smiles": "O=C(O)[C@H]1[C@H](C(=O)O)[C@H](C(=O)O)C[C@@H]1C(=O)O", "activity, negative = inhibition": "-4.27% [at 11.4 µM] (inactive)"}, {"smiles": "CSc1nc(N)nc(-c2cccs2)c1C#N", "activity, negative = inhibition": "-25.1% (inactive)"}, {"smiles": "CC(C)Nc1nc(Oc2ccc(Cl)cc2)cc(C(F)(F)F)n1", "activity, negative = inhibition": "-11.5% (inactive)"}, {"smiles": "CN1c2ccccc2C(C)(C)C12C=Nc1c(cc(N3CCOCC3)c3ccccc13)O2", "note": "(centres undefined)", "activity, negative = inhibition": "-25.9% (inactive)"}, {"smiles": "Cc1ccc2[nH]c3c(c2c1)CN(C(=O)CN1c2ccc(F)cc2CCC1C)CC3", "note": "(centres undefined)", "activity, negative = inhibition": "-14.4% (inactive)"}, {"smiles": "C=CCN1CCN(c2nc3ccccc3nc2C#N)CC1", "AC50": "1.26 µM (active)"}, {"smiles": "COc1ccc(OC)c(-c2cc(C(=O)O)c3cc4ccccc4cc3n2)c1", "AC50": "3.98 µM (active)"}, {"smiles": "c1ccc(C2CCC(N3CCC(N4CCCCC4)CC3)CC2)cc1", "note": "(centres undefined)", "AC50": "14.1 µM (active)"}, {"smiles": "Cc1[nH]c2ccccc2c1-c1cc(-c2cc(-c3c(C)[nH]c4ccccc34)on2)no1", "activity, negative = inhibition": "5.28% [at 11.4 µM] (inactive)"}, {"smiles": "CC(/C=N/NC(=O)c1cccc([N+](=O)[O-])c1)=C\\c1ccccc1", "activity, negative = inhibition": "-0.219% (inactive)"}, {"smiles": "Cn1cc(/C=N/n2cnc3sc4c(c3c2=O)CCCC4)c2ccccc21", "activity, negative = inhibition": "-12.6% (inactive)"}, {"smiles": "O=c1c2ccccc2sc2c(CO)ccc(NCCN3CCCCC3)c12", "AC50": "1.26 µM (active)"}, {"smiles": "C1CCC(C(C[C@@H]2CCCCN2)C2CCCCC2)CC1", "AC50": "0.501 µM (active)"}, {"smiles": "Cc1ccc(Nc2nc(Cl)nc(N(C)C#N)n2)cc1", "activity, negative = inhibition": "1.15% (inactive)"}, {"smiles": "CN1CCCN(S(=O)(=O)c2ccc3c(c2)OCCO3)CC1", "AC50": "inactive"}, {"smiles": "O=C(c1ccco1)N1CCC2(CCCN(c3ccccc3)C2)CC1", "activity, negative = inhibition": "8.54% (inactive)"}, {"smiles": "Nc1ccc(C(=O)NCC(=O)O)cc1", "activity, negative = inhibition": "2.31% [at 25.6 µM] (inactive)"}, {"smiles": "CC(C)(C)[C@@]1(O)CCN2C[C@@H]3c4ccccc4CCc4cccc(c43)[C@@H]2C1", "AC50": "79.4 nM (active) and 501 nM (active)"}, {"smiles": "COC(=O)C(Cc1ccc(OC(=O)c2ccc(C(F)(F)F)cc2)cc1)N1Cc2ccccc2C1=O", "note": "(centres undefined)", "activity, negative = inhibition": "-11.1% (inactive)"}, {"smiles": "CCOc1ccc(C(F)(F)F)cc1NC(C)=O", "activity, negative = inhibition": "-26.1% (inactive)"}, {"smiles": "Cn1c(=O)c2[nH]c(CCC(=O)O)nc2n(C)c1=O", "activity, negative = inhibition": "-4.99% [at 11.4 µM] (inactive)"}]}]}
